Experimental data taken from PubChem BioAssay AID2842 (Southern Research Institute, 2010).
The whole screen tested about 24,000 compounds, of which about 1,200 (5%) were called active. Not shown: some 2% with an inconclusive outcome. The rule behind the calls is not given here. The list is a sample of the results.

Assay: Mycobacterium tuberculosis H37Rv growth inhibition, putative kinase inhibitor library, confirmatory dose response (AID 2842);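 for inhibition: bacteria incubated one week before Alamar blue readout; 0% = bacteria only wells and 100% = bacteria with high antibiotic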
Settings: M. tuberculosis H37Rv growth inhibition; CC50: measured here: Vero cell cytotoxicity; inhibition: stronger effect = higher value

| Structure (SMILES) | inhibition | CC50 [µg/mL] |
| --- | --- | --- |
| CC(=O)Nc1ccc(NC(=O)CSc2ccc(-c3ccc(Cl)cc3)nn2)cc1 | 0% (inactive) |  |
| O=C(COc1ccccc1F)NC1CC(=O)N(c2ccc(Cl)cc2)C1 (centres undefined) | 7.9% (inactive) |  |
| CCOc1cccc2c1OC(c1cccnc1)N1N=C(c3cccc(O)c3)CC21 (centres undefined) | -10.5% (inactive) |  |
| O=C(CC1Nc2cccc3cccc(c23)NC1=O)Nc1ccc(F)cc1 (centres undefined) | 27.5% (inactive) |  |
| COc1ccc2nc(NC(=O)c3cc(-c4ccccc4)nc4ccccc34)sc2c1 | 95.1% (inactive) | > 40 |
| COc1cccc(C(=O)COC(=O)c2cc3cc(Br)cc(OC)c3oc2=O)c1 | -0.935% (inactive) |  |
| CCOC(=O)c1nn(-c2ccc(C)cc2)c(=O)cc1NCc1ccncc1 | -9.72% (inactive) |  |
| COc1ccc(/C=C2\SC(=S)N(CCC(=O)Nc3nccs3)C2=O)cc1OC | -4.88% (inactive) |  |
| COc1ccccc1N1C(=O)N(c2cccc([N+](=O)[O-])c2)C2CS(=O)(=O)CC21 (centres undefined) | -5.59% (inactive) |  |
| CCS(=O)(=O)c1ccccc1C(=O)Nc1sc2c(c1C(N)=O)CCC(C)C2 (centres undefined) | -17.6% (inactive) |  |
| O=C(Nc1ccc(F)cc1)c1cn(Cc2ccccc2)cc2c(=O)n(-c3ccccc3)nc1-2 | -8.1% (inactive) |  |
| O=C(CCCc1ccccc1)Nc1c(C(=O)Nc2ccc3c(c2)OCO3)oc2ccccc12 | -0.74% (inactive) |  |
| Fc1ccc2nc(Nc3nnc(-c4cccs4)o3)sc2c1 | 36% (inactive) |  |
| COc1cccc(-c2nc(C(N)=O)c3[nH]c(=O)n(-c4ccccc4F)c3n2)c1 | -10.4% (inactive) |  |
| Cc1ccc(NC(=O)c2oc3ccccc3c2NC(=O)c2ccc([N+](=O)[O-])cc2)cc1 | 3.31% (inactive) |  |
| COc1ccc2cc(CCNC(=O)c3ccccc3OC)c(=O)[nH]c2c1 | 5.57% (inactive) |  |
| Cc1c(C(=O)O)c2cc(O)ccc2n1C | 12.9% (inactive) |  |
| O=C(CN1C(=O)CCC1=O)Nc1nc(-c2ccc(Cl)c(Cl)c2)cs1 | 0.41% (inactive) |  |
| COc1ccc(Cl)cc1NC(=O)CSc1nnc(CCC(=O)O)c(=O)n1N | -10.7% (inactive) |  |
| O=C(Nc1nc2c(s1)CCCC2)c1coc2ccccc2c1=O | -2.85% (inactive) |  |
| O=C(NCc1ccc2[nH]c3c(c2c1)CCCC3)Nc1ccccc1 | 62.6% (inactive) |  |
| COc1ccc(Nc2ncnc(N)c2[N+](=O)[O-])c(OC)c1 | 0.53% (inactive) |  |
| Cc1ccc(-c2csc(Nc3ccc(O)c(C(=O)O)c3)n2)cc1 | -6.04% (inactive) |  |
